SMILES strings stand for the structures. Among all 310,000 compounds or so, about 14,000 (4.5%) showed an effect of 50% or more. Effects have a minus sign here. Only a selection was taken, and strong results are over-represented in it overall.
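Further: peak tail current of the secondary pulse compared with the same well before compound.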

Chain of human ether-à-go-go-related gene (hERG) potassium channel (Q12809 whole entry, looked up): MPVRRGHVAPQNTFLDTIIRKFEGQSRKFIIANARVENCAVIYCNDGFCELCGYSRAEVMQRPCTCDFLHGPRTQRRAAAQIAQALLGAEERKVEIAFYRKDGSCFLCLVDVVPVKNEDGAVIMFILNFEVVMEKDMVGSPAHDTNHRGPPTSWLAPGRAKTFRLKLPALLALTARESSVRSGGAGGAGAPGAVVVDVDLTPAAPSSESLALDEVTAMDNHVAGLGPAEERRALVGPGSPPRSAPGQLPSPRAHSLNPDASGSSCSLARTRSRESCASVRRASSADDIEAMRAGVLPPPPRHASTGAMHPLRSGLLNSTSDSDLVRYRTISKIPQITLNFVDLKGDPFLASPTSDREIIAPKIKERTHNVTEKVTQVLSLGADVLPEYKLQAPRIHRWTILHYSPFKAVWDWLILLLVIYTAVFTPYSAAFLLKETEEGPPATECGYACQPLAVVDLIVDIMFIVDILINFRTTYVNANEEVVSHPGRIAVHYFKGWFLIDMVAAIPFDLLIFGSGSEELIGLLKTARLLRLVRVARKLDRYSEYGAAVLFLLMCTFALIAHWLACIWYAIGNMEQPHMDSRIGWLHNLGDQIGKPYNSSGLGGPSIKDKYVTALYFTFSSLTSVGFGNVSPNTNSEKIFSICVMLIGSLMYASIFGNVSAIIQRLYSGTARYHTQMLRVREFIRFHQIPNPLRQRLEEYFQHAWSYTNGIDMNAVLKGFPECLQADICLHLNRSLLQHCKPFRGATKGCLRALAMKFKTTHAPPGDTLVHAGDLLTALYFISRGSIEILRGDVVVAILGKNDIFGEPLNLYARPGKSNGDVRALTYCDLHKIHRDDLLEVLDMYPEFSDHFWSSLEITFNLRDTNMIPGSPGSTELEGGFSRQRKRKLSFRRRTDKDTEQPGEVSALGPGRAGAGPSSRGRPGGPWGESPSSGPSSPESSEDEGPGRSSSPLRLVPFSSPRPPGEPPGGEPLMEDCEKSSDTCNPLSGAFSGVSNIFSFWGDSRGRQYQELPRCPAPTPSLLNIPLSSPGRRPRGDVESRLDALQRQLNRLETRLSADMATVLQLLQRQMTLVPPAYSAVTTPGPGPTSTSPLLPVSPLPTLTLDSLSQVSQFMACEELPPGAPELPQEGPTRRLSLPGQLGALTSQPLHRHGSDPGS

This test has as its target human ether-à-go-go-related gene (hERG) potassium channel (human, UniProt Q12809). Kind of test: primary screen, population patch clamp on CHO cells stably expressing hERG; higher = less effect of the substance.
Take `CCCCCCc1cc2cc(-c3nnc(-c4ccccc4)o3)c(=O)oc2cc1O`: the “hERG current change (%, negative = inhibition) at 10uM” value is 5.15%.

Consider `O=C(NCCN1CCOCC1)c1cc2cc([N+](=O)[O-])ccc2s1`, for which the “hERG current change (%, negative = inhibition) at 10uM” value was -63.3%.

As for `Cc1ccc([N+](=O)[O-])cc1NC(=O)c1ccc2c(c1)OCO2`, the “hERG current change (%, negative = inhibition) at 10uM” value was 11.4%.

As to `COc1ccccc1NC(=O)COC(=O)[C@@H]1CCCN1C(=O)c1cccs1`, the “hERG current change (%, negative = inhibition) at 10uM” value came to -40.6%.

`Cc1cccc(NC(=S)NC2CC3CCCC(C2)N3Cc2ccco2)c1` (stereo not drawn): the “hERG current change (%, negative = inhibition) at 10uM” value came out at -21.7%.

As for `Cc1c(CN(C)C)c2c(n1Cc1ccccc1)C(=O)c1ccccc1-2.Cl`, the “hERG current change (%, negative = inhibition) at 10uM” value was -75.6%.

Regarding `O=C(O)COCC(=O)NCc1csc2ccccc12`, the “hERG current change (%, negative = inhibition) at 10uM” value is on record as 2.75%.

With `O=C(NCC(O)c1ccc([N+](=O)[O-])cc1)c1cccc(S(=O)(=O)N2CCCC2)c1` (stereo not drawn), the “hERG current change (%, negative = inhibition) at 10uM” value was -66.8%.

Turning to `O=C(Nc1ccccc1Cl)C1(c2ccccc2)CC1(Cl)Cl` (stereo not drawn), the “hERG current change (%, negative = inhibition) at 10uM” value is recorded as -0.213%.

For `CC1(C)N([O-])C(c2ccccc2)=C[N+](=O)C1(C)C`, the “hERG current change (%, negative = inhibition) at 10uM” value came out at 1.38%.

Take `COc1ccc(NC(=O)CN2CCCN(S(=O)(=O)c3ccc(F)cc3)CC2)cc1`: the “hERG current change (%, negative = inhibition) at 10uM” value is listed as -36.5%.

On to `Cc1ccc(S(=O)(=O)/N=C2/C=C(C3C(=O)CC(C)(C)CC3=O)C(=O)c3ccccc32)cc1`, for which the “hERG current change (%, negative = inhibition) at 10uM” value was 0.322%.

`Cn1c(C(=O)NCCN2CCN(c3ccccc3F)CC2)cc2c(=O)n(C)c3ccccc3c21`: the “hERG current change (%, negative = inhibition) at 10uM” value is -4.62%.

`COc1ccc(CCN2C(=O)CC(N3CCN(S(=O)(=O)c4ccccc4)CC3)C2=O)cc1OC` (stereo not drawn): the “hERG current change (%, negative = inhibition) at 10uM” value stood at -5.73%.

For the compound `Cc1ccc(-n2c(SCC(=O)N/N=C/c3c(C)nn(-c4ccccc4)c3C)nc3ccccc3c2=O)cc1`, the “hERG current change (%, negative = inhibition) at 10uM” value is reported as -7.33%.

Regarding `O=C(C#Cc1ccccc1)NCc1ccccc1F`, the “hERG current change (%, negative = inhibition) at 10uM” value turned out to be -2.39%.

Regarding `COc1ccc(C(=O)c2coc3ccc(OC(C)=O)cc23)cc1`, the “hERG current change (%, negative = inhibition) at 10uM” value was 24.9%.

Regarding `O=C(NNC(=O)c1ccc(-n2cncn2)c([N+](=O)[O-])c1)c1cccc(Cl)c1`, the “hERG current change (%, negative = inhibition) at 10uM” value is listed as -26.3%.

Consider `CCCCN(CC)C(=O)c1n[nH]c(=O)c2ccccc12`, for which the “hERG current change (%, negative = inhibition) at 10uM” value is 2.92%.

In the case of `CCOC(=O)c1cnc2c(C(=O)OC)cccc2c1NCc1ccco1`, the “hERG current change (%, negative = inhibition) at 10uM” value is given as -70.2%.

For the compound `COc1ccc(-c2cc(C(=O)NCc3cn(C)nc3C)c3ccccc3n2)cc1OC`, the “hERG current change (%, negative = inhibition) at 10uM” value is 2.61%.

The values are drawn from article PMC4336329 (PLoS ONE, 2015).
